Source: ChEMBL document CHEMBL3988442, “University of Dundee, Small-Polar-MMV Screening Library” (2021)

How the values were obtained:
[1] = biological target: T1, Aspartate--tRNA(Asp/Asn) ligase (Mycobacterium tuberculosis (strain ATCC 25618 / H37Rv)) (UniProt P9WFW3); assay: Assay for Asp RNA synthetase-1 from Mycobacterium tuberculosis; type: functional; design: scale not given: direction of the effect not stated beside the values; details: 30 µM; further: in the data most compounds retested in dose-response had high values
T1 sequence (whole entry): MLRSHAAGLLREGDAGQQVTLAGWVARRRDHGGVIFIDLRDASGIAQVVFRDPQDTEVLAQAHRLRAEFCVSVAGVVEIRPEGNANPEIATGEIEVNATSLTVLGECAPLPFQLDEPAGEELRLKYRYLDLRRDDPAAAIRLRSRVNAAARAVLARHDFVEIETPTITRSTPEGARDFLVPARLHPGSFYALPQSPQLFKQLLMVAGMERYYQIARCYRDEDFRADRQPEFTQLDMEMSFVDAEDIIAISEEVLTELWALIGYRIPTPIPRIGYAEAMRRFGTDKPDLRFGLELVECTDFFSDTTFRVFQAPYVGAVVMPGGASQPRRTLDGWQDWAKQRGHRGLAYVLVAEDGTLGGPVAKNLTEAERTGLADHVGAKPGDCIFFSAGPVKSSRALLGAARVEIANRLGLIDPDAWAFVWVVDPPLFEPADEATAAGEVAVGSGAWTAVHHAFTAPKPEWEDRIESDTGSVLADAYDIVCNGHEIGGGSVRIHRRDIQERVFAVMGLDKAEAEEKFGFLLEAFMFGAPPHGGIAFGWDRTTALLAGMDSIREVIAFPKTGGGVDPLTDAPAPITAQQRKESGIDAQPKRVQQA

[2] = biological target: Shiga toxin 2 (Escherichia coli O157:H7) (UniProt P09385+P09386); assay: E. coli 0.157:H7 Shiga Toxin SOP - stx2 screening assay; type: functional; design: scale not given: direction of the effect not stated beside the values; details: 30 µM

SMILES	Percent Effect [1]	Percent Effect [2]
CNC(=O)c1cccc(C2CNCCN2C)c1 (centres undefined)	-2.1%	-13.8%
CCN(Cc1ccc2c(c1)OCO2)C(=O)c1ccc(C)[nH]c1=O	0.522%	-16%
CNc1nc(CNC(=O)Nc2cccc(-c3nnco3)c2)cs1	2.65%	-22.3%
CN(C)CCN(Cc1cccc(C(F)(F)F)c1)C(=O)c1cc[nH]n1	0.947%	-18.8%
Cc1cc(=O)[nH]c(NCCNC(=O)C(c2ccc(F)cc2)N(C)C)n1 (centres undefined)	-2.14%	-65.1%
COCCN(Cc1nc2c(cnn2C)c(=O)[nH]1)Cc1ccco1	0.88%	22.5%
CCc1ccc(CN2CCCC(CO)(CCOC)C2)cc1 (centres undefined)	-1.96%	-14%
CN(C)C(CNC(=O)c1cc2c([nH]c1=O)CCCC2=O)c1ccsc1 (centres undefined)	2.97%	-21.1%
CC(C)n1c(=O)nc2n1C(=O)N(c1ccc(F)cc1)C2	2.49%	2.99%
CN(C)CC1CN(Cc2nnc(-c3ccccc3Cl)o2)CCO1 (centres undefined)	-1.66%	-41.7%
NC(=O)CC1CCN(C(=O)CCOc2ccc(Cl)cc2)CC1	-1.03%	32.7%
CN1CCN(Cc2cnc3n2CCN(Cc2cccs2)C3)CC1	5.52%	-18.8%
CCO[C@H]1CO[C@@]2(CCCN(S(=O)(=O)c3ccccc3)C2)C1	4.62%	-21.7%
OC(COCc1ccccc1F)CN1CCc2c(ncn2C2CC2)C1 (centres undefined)	-6.48%	-4.88%
C[C@H]1CN(Cc2cnn(C)c2)C[C@@]12CCN(Cc1cccnc1)C2=O	-2.89%	-10.2%
CN1CC(=O)N(c2cccnc2)CC12CCN(C(=O)c1cccnc1)C2 (centres undefined)	4.16%	-12%
CC(Cn1ccnc1)NC(=O)C1(c2ccc3c(c2)OCCO3)CCCC1 (centres undefined)	-0.0286%	-20.7%
O=C(NCCCN1CCOCC1)Nc1cnc2cc(Cl)ccc2c1O	1.35%	-13.4%
CC(C)Oc1ncccc1CNC(=O)N1CCC1c1ccccc1 (centres undefined)	0.589%	-9.32%
CC(CCc1ccccc1)NC(=O)Nc1cnn(CC(N)=O)c1 (centres undefined)	2.84%	-44.2%
Cc1csc(CN2CC[C@H]3C[C@H](c4nnc(C)[nH]4)O[C@@H]3C2)n1	1.94%	0.515%
COc1c(CNCc2cccc(CS(C)(=O)=O)c2)c(C)nn1C	1.7%	20.4%
